The nature of test [1]: NCI Yeast Anticancer Drug Screen. Data for the rad50 strain (AID 155).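 Further: 0% = growth of vehicle-only cultures of the same strain.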 The following applies: S. cerevisiae rad50 strain growth inhibition, hits give high values. The essentials: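 Genetically altered yeast (DNA repair pathway); compound treatment; growth inhibition vs vehicle ctrl.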
A short description of test [2]: NCI Yeast Anticancer Drug Screen. Data for the mec2-1 strain (AID 157). The following applies: S. cerevisiae mec2-1 strain, hits give high values. The essentials:
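mec2-1 yeast strain, carrying an alteration in DNA damage repair or cell cycle control, was exposed to compounds; growth inhibition was measured relative to vehicle-treated controls.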

Test [3] in a line: NCI Yeast Anticancer Drug Screen. Data for the sgs1 mgt1 strain (AID 161).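 Further: 0% = growth of cultures given vehicle only.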 The following applies: S. cerevisiae sgs1 mgt1 strain, hits give high values. The essentials:
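Growth of a repair-deficient yeast mutant was monitored after compound treatment and expressed as inhibition relative to vehicle-treated cultures.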

Test [4] can be described thus: NCI Yeast Anticancer Drug Screen. Data for the cln2 rad14 strain (AID 165).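 Further: 0% = growth equal to vehicle treated cultures.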 The following applies: S. cerevisiae cln2 rad14 strain, hits give high values. Summed up:
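Yeast carrying cln2 and rad14 alterations (cell cycle control and DNA damage repair) were exposed to compounds. Growth inhibition was measured against vehicle-treated controls.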

Test [5] in a line: NCI Yeast Anticancer Drug Screen. Data for the bub3 strain (AID 167). The conditions noted are these: S. cerevisiae bub3 mutant strain, hits give high values. Summed up: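 Yeast carrying a defined mutation is treated with each compound, and growth is compared with that of vehicle-exposed cells to give inhibition.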
The nature of test [6]: NCI Yeast Anticancer Drug Screen. Data for the mlh1 rad18 strain (AID 175). The following applies: S. cerevisiae mlh1 rad18 strain growth inhibition, hits give high values. The essentials:
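Growth inhibition of the yeast strain was measured after compound exposure and expressed relative to vehicle-treated controls. The strain carries defined defects in DNA damage repair.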

[7] abbreviates: at 5.0 µM (retest, dose inferred, filed as 0.5).
The mark [8] stands for this setting: at 50.0 µM (retest, dose inferred, filed as 5.0).

From PubChem BioAssay (NCI) come the findings set out here.

This is part of a sample that, as a whole, favours compounds with a hit. Of some 79,000 tested, about 15% had one in any assay. Unmarked numbers belong to inactive results. The source made the active and inactive calls. No stated cut-off is given here; in the data, active means growth inhibition above about 70%; inactive means the rest.

As to `Oc1ccccc1C(Sc1nc2ccccc2s1)Sc1nc2ccccc2s1`, the growth inhibition in test [1] (setting [7]) is 4%; in test [1] (setting [8]), 97% (active); in test [1] (at 50.0 µM) it was 97.3% (active); in test [2] (setting [7]), 16%; in test [2] (setting [8]) it was 97% (active); in test [2] (at 50.0 µM), 95.8% (active). The growth inhibition in test [3] (setting [7]) was 19%; in test [3] (setting [8]), 97% (active); in test [3] (at 50.0 µM) it was 97.2% (active); in test [4] (setting [7]) it was -1%; in test [4] (setting [8]), 93% (active); in test [4] (at 50.0 µM), 72% (active). Moreover, the growth inhibition in test [5] (setting [7]) was -3%; in test [5] (setting [8]), 97% (active); in test [5] (at 50.0 µM), 91% (active); in test [6] (setting [7]) it was 3%; in test [6] (setting [8]) it was 98% (active); in test [6] (at 50.0 µM), 90% (active).

Consider `Cc1ccsc1C(=S)Nc1ccc(Cl)c(/C=N/OC(C)C)c1`, for which the growth inhibition was 4% in test [1] (setting [7]); 15% in test [1] (setting [8]); 32% in test [1] (at 50.0 µM); 9% in test [2] (setting [7]); 14% in test [2] (setting [8]); 19.9% in test [2] (at 50.0 µM). Further, the growth inhibition in test [3] (setting [7]) is 7%; in test [3] (setting [8]), 31%; in test [3] (at 50.0 µM), 21.6%; in test [4] (setting [7]), 2%; in test [4] (setting [8]) it was 17%; in test [4] (at 50.0 µM), 44.8%. The growth inhibition is 13% in test [5] (setting [7]); 43% in test [5] (setting [8]); 23.1% in test [5] (at 50.0 µM); 12% in test [6] (setting [7]); 14% in test [6] (setting [8]); 55.2% in test [6] (at 50.0 µM).

Take `COC12C(COC(N)=O)C3=C(C(=O)C(C)=C(N)C3=O)N1CC1C2N1C(=O)/C=C/c1ccccc1` (stereo not given): the growth inhibition in test [1] (setting [7]) was 11%; in test [1] (setting [8]) it was 72% (active); in test [1] (at 50.0 µM), 73.7% (active); in test [2] (setting [7]), 13%; in test [2] (setting [8]), 82% (active); in test [2] (at 50.0 µM) it was 70.7% (active). Also, the growth inhibition was 24% in test [3] (setting [7]); 87% (active) in test [3] (setting [8]); 85.7% (active) in test [3] (at 50.0 µM); 3% in test [4] (setting [7]); 80% (active) in test [4] (setting [8]); 75.7% (active) in test [4] (at 50.0 µM). The growth inhibition is 2% in test [5] (setting [7]); 66% in test [5] (setting [8]); 72.4% (active) in test [5] (at 50.0 µM); 27% in test [6] (setting [7]); 90% (active) in test [6] (setting [8]); 87% (active) in test [6] (at 50.0 µM).

For the compound `Oc1c(Br)ccc2cccnc12`, the growth inhibition is 26% in test [1] (setting [7]); 99% (active) in test [1] (setting [8]); 87.2% (active) in test [1] (at 50.0 µM); 23% in test [2] (setting [7]); 99% (active) in test [2] (setting [8]); 91.2% (active) in test [2] (at 50.0 µM). The growth inhibition is 4% in test [3] (setting [7]); 99% (active) in test [3] (setting [8]); 83.8% (active) in test [3] (at 50.0 µM); 0% in test [4] (setting [7]); 98% (active) in test [4] (setting [8]); 88.6% (active) in test [4] (at 50.0 µM). The growth inhibition in test [5] (setting [7]) was 1%; in test [5] (setting [8]) it was 99% (active); in test [5] (at 50.0 µM), 88.5% (active); in test [6] (setting [7]), 1%; in test [6] (setting [8]) it was 98% (active); in test [6] (at 50.0 µM), 82.3% (active).

Consider `C/C=C/C=C1\C=Cc2c(C(=O)OC)coc(=O)c21`, for which the growth inhibition is -9% in test [1] (setting [7]); 85% (active) in test [1] (setting [8]); 92% (active) in test [1] (at 50.0 µM); 14% in test [2] (setting [7]); 91% (active) in test [2] (setting [8]); 94.2% (active) in test [2] (at 50.0 µM). Also, the growth inhibition is 7% in test [3] (setting [7]); 85% (active) in test [3] (setting [8]); 76.3% (active) in test [3] (at 50.0 µM); -9% in test [4] (setting [7]); 76% (active) in test [4] (setting [8]); 62.8% in test [4] (at 50.0 µM). For the same compound, the growth inhibition in test [5] (setting [7]) is 15%; in test [5] (setting [8]), 96% (active); in test [5] (at 50.0 µM) it was 94% (active); in test [6] (setting [7]) it was 14%; in test [6] (setting [8]), 97% (active); in test [6] (at 50.0 µM), 95% (active).

As to `CCOC(=O)C(=NNc1ccccc1)C(=O)OCC`, the growth inhibition in test [1] (setting [7]) was 2%; in test [1] (setting [8]), 50%; in test [1] (at 50.0 µM), 42.4%; in test [2] (setting [7]), -3%; in test [2] (setting [8]), 2%; in test [2] (at 50.0 µM) it was 33.2%. In addition, the growth inhibition in test [3] (setting [7]) is -4%; in test [3] (setting [8]) it was 16%; in test [3] (at 50.0 µM) it was 42.5%; in test [4] (setting [7]), -1%; in test [4] (setting [8]), 4%; in test [4] (at 50.0 µM) it was -14.6%. Further, the growth inhibition was -1% in test [5] (setting [7]); 27% in test [5] (setting [8]); 46.9% in test [5] (at 50.0 µM); 1% in test [6] (setting [7]); 25% in test [6] (setting [8]); 62.9% in test [6] (at 50.0 µM).

As for `COC1C(N)C(OC2C(Oc3cccc4c(O)c5c(=O)oc6ccc(C)c7c(=O)oc(c34)c5c67)OC(C)C(O)C2(C)O)OC(C)C1O` (stereo not given), the growth inhibition was 12% in test [1] (setting [7]); 48% in test [1] (setting [8]); 26.8% in test [1] (at 50.0 µM); -6% in test [2] (setting [7]); 8% in test [2] (setting [8]); 20.3% in test [2] (at 50.0 µM). Further, the growth inhibition is 29% in test [3] (setting [7]); 32% in test [3] (setting [8]); 23.1% in test [3] (at 50.0 µM); 8% in test [4] (setting [7]); 36% in test [4] (setting [8]); 32% in test [4] (at 50.0 µM). The growth inhibition is 19% in test [5] (setting [7]); 30% in test [5] (setting [8]); 19.4% in test [5] (at 50.0 µM); 11% in test [6] (setting [7]); 15% in test [6] (setting [8]); 60.4% in test [6] (at 50.0 µM).

Consider `O=C(NNc1ncccn1)c1ccc(C(=O)NNc2ncccn2)cc1`, for which the growth inhibition in test [1] (setting [7]) is -2%; in test [1] (setting [8]), 99% (active); in test [1] (at 50.0 µM), 2.75%; in test [2] (setting [7]), 0%; in test [2] (setting [8]), 100% (active); in test [2] (at 50.0 µM), 2.1%. Moreover, the growth inhibition is -3% in test [3] (setting [7]); 100% (active) in test [3] (setting [8]); 41.5% in test [3] (at 50.0 µM); 7% in test [4] (setting [7]); 99% (active) in test [4] (setting [8]); -25.6% in test [4] (at 50.0 µM). Also, the growth inhibition in test [5] (setting [7]) is 3%; in test [5] (setting [8]) it was 99% (active); in test [5] (at 50.0 µM), -2.6%; in test [6] (setting [7]) it was 2%; in test [6] (setting [8]), 99% (active); in test [6] (at 50.0 µM), 21.4%.

For `CC1(C)CCC2(CC1)CC(=O)OC(=O)C2`, the growth inhibition in test [1] (setting [7]) is -159%; in test [1] (setting [8]), -162%; in test [1] (at 50.0 µM), -3.9%; in test [2] (setting [7]), -50%; in test [2] (setting [8]) it was -54%; in test [2] (at 50.0 µM), 18.5%. Besides, the growth inhibition is -64% in test [3] (setting [7]); -62% in test [3] (setting [8]); 6.6% in test [3] (at 50.0 µM); -59% in test [4] (setting [7]); -59% in test [4] (setting [8]); 27.8% in test [4] (at 50.0 µM). Also, the growth inhibition in test [5] (setting [7]) is -71%; in test [5] (setting [8]), -82%; in test [5] (at 50.0 µM), -3.4%; in test [6] (setting [7]) it was -145%; in test [6] (setting [8]), -117%; in test [6] (at 50.0 µM), 3.95%.

Regarding `C1CCC(CC[N+]23CC[N+](CCC4CCCC4)(CC2)C3)C1`, the growth inhibition in test [1] (setting [7]) was 1%; in test [1] (setting [8]), 33%; in test [1] (at 50.0 µM), 62.3%; in test [2] (setting [7]), -8%; in test [2] (setting [8]) it was 34%; in test [2] (at 50.0 µM), -14.4%. In addition, the growth inhibition in test [3] (setting [7]) is 12%; in test [3] (setting [8]), 72% (active); in test [3] (at 50.0 µM) it was 45.3%; in test [4] (setting [7]), 2%; in test [4] (setting [8]) it was 15%; in test [4] (at 50.0 µM), -8.6%. Moreover, the growth inhibition is 2% in test [5] (setting [7]); 25% in test [5] (setting [8]); 11.6% in test [5] (at 50.0 µM); 24% in test [6] (setting [7]); 59% in test [6] (setting [8]); 40% in test [6] (at 50.0 µM).
